Assay outcomes: PubChem, several laboratories
Shown are actives, neighbours in structure and some others; about 1.2% of the full set was active somewhere.
PriA SSB inh – inhibitors of Klebsiella pneumoniae PriA binding to SSB C-terminal tail; AlphaScreen SSBct-PriA binding, biotinylated peptide; 430,000 tested, 0.6% active; inhibition, % at 33 µM; in the data active means inhibition mostly above about 37%, no sharp cut-off; inactive means mostly below about 20%;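 further: plate controls were negative control peptide for no effect and reference peptide for full effect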
BJeLR viability – BJeLR cell viability loss; BJeLR (HRASV12) viability, CellTiter-Glo ATP luminescence, 48 h; inhibition, % (no concentration beside the values); 300,000 tested, 0.17% active; AID 1554; in the data active means inhibition above about 50%
PrPC TRFRET – reduces human prion protein on the cell surface. cell surface PrPC, TR-FRET read-out. AID 720596. 370,000 tested, 0.43% active. inhibition, % at 13.8 µM; in the data active means inhibition above about 24%; further: 0% = median of the test wells and 100% = reference compound wells
3CLpro inhibitor – SARS-CoV 3CLpro protease inhibition; inhibition, % at 6 µM; recombinant SARS-CoV 3CLpro, quenched FRET peptide cleavage; AID 1706; 290,000 tested, 0.14% active; P0C6X7; in the data active means inhibition above about 12%
PrP 5UTR inh – suppresses PrP 5' UTR mRNA reporter expression | AID 488862 | 340,000 tested, 0.35% active | cell-based PrP 5' UTR mRNA reporter, plate reader | inhibition, % (concentration not given with the values); in the data active means inhibition above about 52%; further: 0 = median of the neutral control wells
Starred values were filed as active, the others as inactive; ! = not active in a repeat.

How did COC(CNC(=O)CN1C(=O)CCC1=O)c1ccccc1C (stereo not given) do in these assays?
PriA SSB inh: -4

Results for Cc1cc2cc(CNC(=S)Nc3ccccc3)ccc2n1C ?
PriA SSB inh: 66

How did O=C(Cc1cc(=O)[nH]c(SCc2ccccc2F)n1)NCc1ccc(F)cc1 do in these assays?
PriA SSB inh: -6

What do the screens show for `Cc1c(C2C(C#N)=C(N)N(c3ccccc3C#N)C3=C2C(=O)CCC3)cnn1C` (stereo not given)?
PriA SSB inh: 38*; BJeLR viability: 1; PrPC TRFRET: -2; 3CLpro inhibitor: 2; PrP 5UTR inh: 8

What do the screens show for `CNC(=S)N=C(Nc1ccc(C)cc1)c1ccccc1`?
PriA SSB inh: 4

How did CNC[C@@H](Cc1ccccc1)NC[C@@H](CC1CCCCC1)NCCCc1ccccc1 do in these assays?
PriA SSB inh: -11; BJeLR viability: 92*; PrPC TRFRET: 9; 3CLpro inhibitor: 3; PrP 5UTR inh: 13

How did c1ccc(-c2nc(NC3CCCCC3)c3ccccc3n2)nc1 do in these assays?
PriA SSB inh: 57*

How did COc1ccc(C2C(C#N)=C(N)SC(N)=C2C#N)cc1OC do in these assays?
PriA SSB inh: -8; BJeLR viability: 8; PrPC TRFRET: 59*; 3CLpro inhibitor: -1; PrP 5UTR inh: -20

What do the screens show for `O=C(Nc1nnc(CSc2ccccc2)o1)c1ccc2c(c1)OCO2`?
PriA SSB inh: -13

Results for COc1ccc2cc(C(=O)N3CCC(Oc4cc(C)oc(=O)c4)CC3)[nH]c2c1 ?
PriA SSB inh: 3

What do the screens show for `COc1cccc(CSc2nc(CC(=O)Nc3cccc(C(C)=O)c3)cc(=O)[nH]2)c1`?
PriA SSB inh: -10

Results for Cc1ccc(S(=O)(=O)NC[C@H]2CCCN2c2ccccc2)s1 ?
PriA SSB inh: 34*

How did COc1cc(OC)c2c(-c3ccccc3)cc(=O)oc2c1C(CCN1CCCC(C)C1)c1ccc(N(C)C)cc1 (stereo not given) do in these assays?
PriA SSB inh: 97*; BJeLR viability: 10; PrPC TRFRET: -7; PrP 5UTR inh: -9

How did O=C(Cn1nc(C2CC2)c2cnn(-c3ccc(F)cc3)c2c1=O)Nc1ccc(Cl)cc1 do in these assays?
PriA SSB inh: -1

Results for O=C(Cc1cc(=O)[nH]c(SCc2cccc(Cl)c2)n1)NCCC1=CCCCC1 ?
PriA SSB inh: 40*

What do the screens show for `CC(C)OC(=O)c1cc(C(=O)c2cc(Cl)ccc2O)coc1=N`?
PriA SSB inh: -8; BJeLR viability: -4; PrPC TRFRET: -1; 3CLpro inhibitor: -2; PrP 5UTR inh: -25

What do the screens show for `COc1cc2nc(N(CCN(C)C)C(=O)c3ccc4ccccc4c3)sc2cc1OC`?
PriA SSB inh: 39*!; BJeLR viability: 7; 3CLpro inhibitor: -12; PrP 5UTR inh: -1

How did Oc1ccc(N=Cc2c[nH]c3ccccc23)cc1 do in these assays?
PriA SSB inh: 46*

How did COC(=O)C1CC23C=CCN4CCC5(c6ccccc6NC15C2C)C43 (stereo not given) do in these assays?
PriA SSB inh: 9; BJeLR viability: 57*; PrPC TRFRET: 6; 3CLpro inhibitor: 1; PrP 5UTR inh: -2

Results for CCCN1CCCc2cc(CCNS(=O)(=O)c3cc(C)c(C)cc3OC)ccc21 ?
PriA SSB inh: 60*

How did COc1ccc(NC(=S)Nc2ncccc2C)c(OC)c1 do in these assays?
PriA SSB inh: 46*; BJeLR viability: 3; PrPC TRFRET: 7; 3CLpro inhibitor: -2; PrP 5UTR inh: -19

What do the screens show for `O=C(Nc1ccccc1Cl)c1ccccc1Oc1ccc(C(F)(F)F)cc1[N+](=O)[O-]`?
PriA SSB inh: 47*; BJeLR viability: 6; PrPC TRFRET: -3; 3CLpro inhibitor: 2; PrP 5UTR inh: -8

What do the screens show for `c1ccc(C2=NNC(=NCc3ccc4c(c3)OCO4)SC2)cc1`?
PriA SSB inh: 47*; BJeLR viability: -17; PrPC TRFRET: -5; 3CLpro inhibitor: -5; PrP 5UTR inh: 1

How did COc1cc2ccccc2cc1C(=O)N(CCN(C)C)c1nc2c(C)cccc2s1 do in these assays?
PriA SSB inh: 41*!; BJeLR viability: -6; PrPC TRFRET: -11; 3CLpro inhibitor: -11; PrP 5UTR inh: -6

How did CCCCC(=O)NC(c1ccc(C(C)C)cc1)c1ccc2cccnc2c1O (stereo not given) do in these assays?
PriA SSB inh: 1; BJeLR viability: 54*; PrPC TRFRET: 13; 3CLpro inhibitor: 8; PrP 5UTR inh: 38

What do the screens show for `O=C(CCS(=O)(=O)c1ccc(F)cc1)Nc1nc(-c2ccccn2)cs1`?
PriA SSB inh: 43*; BJeLR viability: -6; PrPC TRFRET: 0; 3CLpro inhibitor: 4; PrP 5UTR inh: -14

How did CCC[C@@H](CNC)NC[C@H](Cc1ccccc1)NCCCCc1ccccc1 do in these assays?
PriA SSB inh: 1; BJeLR viability: 5; PrPC TRFRET: -8; 3CLpro inhibitor: 0; PrP 5UTR inh: -14

How did O=C1SC(Cc2ccccc2)C(=O)N1c1ccccc1 (stereo not given) do in these assays?
PriA SSB inh: -5; BJeLR viability: 89*; PrPC TRFRET: 8; 3CLpro inhibitor: 3

Results for Cc1ccc(OCc2ccc(-c3nc(C#N)c(N4CCCCC4)o3)o2)cc1 ?
PriA SSB inh: 82*

How did CCc1ccc(N=c2c([N+](=O)[O-])nn(-c3ccccc3)n2O)cc1 do in these assays?
PriA SSB inh: 70*; BJeLR viability: 1; 3CLpro inhibitor: 1

How did O=C(O)c1nc[nH]c1C(=O)O do in these assays?
PriA SSB inh: 85*

What do the screens show for `Cc1ccc(NC(=O)COc2cccc3ccc(N4CCCC(C)C4)nc23)cc1Cl` (stereo not given)?
PriA SSB inh: 4

Results for O=C(CSc1n[nH]c(-c2ccccn2)n1)Nc1cc(Cl)ccc1Cl ?
PriA SSB inh: 5

What do the screens show for `O=C(COC(=O)c1cc([N+](=O)[O-])ccc1N1CCOCC1)NCc1ccccc1`?
PrPC TRFRET: -19

What do the screens show for `O=C(CSc1nnc(-c2ccccn2)n1Cc1ccco1)c1ccc(-c2ccccc2)cc1`?
PriA SSB inh: 49*; BJeLR viability: -2; PrPC TRFRET: 2; 3CLpro inhibitor: 3; PrP 5UTR inh: -11

Results for O=C(c1ccc([N+](=O)[O-])o1)N1CCN(Cc2nc(-c3ccc(F)cc3)cs2)CC1 ?
PriA SSB inh: 11*

What do the screens show for `O=c1[nH]c(-c2ccccn2)cs1`?
PriA SSB inh: 63*

What do the screens show for `CCCN1CCCc2cc(CCNC(=O)C(C)(C)C)ccc21`?
PriA SSB inh: 51*

How did CC(=NNC(=O)c1ccco1)c1cccnc1 do in these assays?
PriA SSB inh: -12

Results for Nc1ccc2nc(CCCCCCCCc3nc4ccc(N)cc4[nH]3)[nH]c2c1 ?
PriA SSB inh: 49*; BJeLR viability: -10; PrPC TRFRET: -2; 3CLpro inhibitor: 2; PrP 5UTR inh: -29

Results for Cc1cnc(C(=O)NCCc2ccncc2)cn1 ?
PriA SSB inh: -4

How did O=c1[nH]cc(S(=O)(=O)Nc2ccc(Cl)c(Cl)c2)c(=O)[nH]1 do in these assays?
PriA SSB inh: -1
